# Source: PubChem BioAssay (National Center for Advancing Translational Sciences (NCATS))
# Rows were chosen to be rich in hits. Some 1.8% of all compounds tested hit in one or more screens of this group.
# A-T KAP1 phos = candidate therapy for ataxia-telangiectasia. Potency, µM (series often up to 57.5 µM), inactives show top-dose activation, hits mostly activators. hit rate 0.19% among 320,000. F2112 A-T fibroblasts, KAP-1 phosphorylation AlphaLISA; neocarzinostatin DNA damage 30 min before lysis; further: potency means the concentration at half of the fitted maximal effect; % of control where 0% means no effect; nearly all actives have a fitted effect of over 45% in size
#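 hTERT-immortalized A-T patient fibroblasts (F2112), 500 cells/well in OPTI-MEM, 1% FBS, got compounds for 60 min, then NCS for 30 min at 37C. Lysates were then assayed for phospho-KAP-1 by AlphaLISA (anti-pKAP1 donor, anti-KAP1 acceptor beads), 6 hr at 25C.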
# ALOX12 inh = inhibitors of human 12S-lipoxygenase ALOX12. purified 12hLO, xylenol orange hydroperoxide absorbance. Potency, µM (top dose mostly 108 µM), inactives show at the top dose activity change, negative = inhibition, hits mostly inhibitors. hit rate 1.1% among 580,000. AID 1671190; further: potency means the concentration at half of the fitted maximal effect; on the % scale 0 is the no-effect control and ±100 the full control effect
# Target sequence (P18054 whole entry, looked up): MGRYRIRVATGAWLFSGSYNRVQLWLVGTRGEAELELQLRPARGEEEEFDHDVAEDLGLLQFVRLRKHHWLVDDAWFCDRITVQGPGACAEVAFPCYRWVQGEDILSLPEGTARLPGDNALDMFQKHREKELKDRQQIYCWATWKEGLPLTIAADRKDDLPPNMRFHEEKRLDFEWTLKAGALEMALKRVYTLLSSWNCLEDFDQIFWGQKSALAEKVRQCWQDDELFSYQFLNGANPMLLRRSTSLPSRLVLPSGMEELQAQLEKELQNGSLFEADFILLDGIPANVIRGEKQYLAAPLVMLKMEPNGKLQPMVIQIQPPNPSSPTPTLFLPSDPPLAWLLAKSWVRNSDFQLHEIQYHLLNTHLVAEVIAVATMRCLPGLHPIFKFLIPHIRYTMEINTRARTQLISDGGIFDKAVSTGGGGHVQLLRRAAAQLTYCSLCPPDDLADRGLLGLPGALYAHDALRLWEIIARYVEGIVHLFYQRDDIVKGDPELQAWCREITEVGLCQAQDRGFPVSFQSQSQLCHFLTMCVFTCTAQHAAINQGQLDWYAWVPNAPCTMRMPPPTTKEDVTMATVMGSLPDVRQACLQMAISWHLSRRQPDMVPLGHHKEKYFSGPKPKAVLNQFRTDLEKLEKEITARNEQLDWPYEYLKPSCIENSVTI
#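 Purified human 12hLO (150 nM final) in 25 mM Hepes, 0.01% Triton X-100, pH 7.0 was preincubated 15 min at room temperature with compound. Then 40 uM arachidonic acid was added, 30 min. Hydroperoxide was read by Fe-XO absorbance ratio 573/405 nm.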
# KCNH2 WT inh = inhibitors of human wildtype KCNH2 potassium channel. Q12809. U2OS, BacMam KCNH2, thallium flux FluxOr; hits give low values. activity change, % at 1.84 µM. hit rate 0.37% among 340,000. AID 720551;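 active means maximum activity change below -70%; inconclusive means maximum activity change between -70% and -50%; inactive means maximum activity change above -50%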; further: on the % scale 0 is the no-effect control and ±100 the full control effect
#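 U2OS cells transduced with wild-type KCNH2 virus are loaded with FluxOr dye for 45 min, and thallium flux is measured in kinetic reads before and after stimulation buffer. Rate constants are normalized to DMSO controls.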
# KCNH2 3.1 inh = KCNH2 3.1 (human) potassium channel inhibition. U2OS KCNH2 3.1, thallium flux FluxOr; hits give low values. activity change, % (tested at about 1.8 µM). hit rate 0.95% among 340,000. AID 720553;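 active means maximum activity change below -70%; inconclusive means maximum activity change from -70% to -50%; inactive means maximum activity change above -50%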;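 further: thallium influx rate constant from kinetic fluorescence after stimulation buffer; on the % scale 0 is the no-effect control and ±100 the full control effect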
#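 Kinetic fluorescence (2 min after stimulation buffer) measures Tl+ influx through KCNH2 3.1 expressed by viral transduction in U2OS cells; the rate constant is normalized against DMSO controls serving as positive and negative references.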
# * marks the source's active call; other numbers are inactive results; ? = inconclusive; nt = no result given; ! = not confirmed by another sample; [ ] = remark or other dose. Unless noted, the call rests on the fitted dose curve; in most records, active means well fitted curve in the direction sought with a large enough effect; inconclusive means small, poorly fitted or top-dose-only effect, or another doubt; inactive means no such curve, though single readings can be large; an effect the other way counts as inactive or inconclusive.
SMILES,A-T KAP1 phos,ALOX12 inh,KCNH2 WT inh,KCNH2 3.1 inh
COc1ccc(NC(=O)N2[C@H]3CC[C@@H]2c2cncnc2C3)c(C)c1,nt,-1%,nt,nt
Cc1ccccc1OCC(=O)N1CCN(Cc2cc(=O)n3nc(-c4ccccc4C)sc3n2)CC1,nt,1%,nt,nt
O=C1NC(=O)N(c2ccc(Cl)cc2)C(=O)/C1=C\c1ccc(Sc2nc3ccccc3[nH]2)o1,3%,8.9µM*,-5,-17
C[C@]12CC[C@@H]3c4ccc(O)c(O)c4CC[C@H]3[C@@H]1CC[C@@H]2O,nt,5µM*,-4,6
CC(C)N1C(=O)CC2(CC[N+](C)(CCOC(=O)C(O)(c3ccccc3)c3ccccc3)CC2)C1=O (stereo not given),22%,35µM*,-3,-9
C[N+](C)(C)CC1CCC1,nt,28µM*,nt,nt
O=C(O)Cn1cc(C=C2C(=O)NC(=O)NC2=O)c2ccccc21,-17%,-28%,2,12
O=C(c1ccccc1)C(CN1CCCC1)c1ccccc1 (stereo not given),25µM*,-13%,-11,1
CC(C)NC(=O)[C@H]1CN2CCC1C[C@@H]2Cn1cc(CN(C)Cc2ccccc2)nn1 (stereo not given in full),nt,-14%[176 µM],nt,nt
Cc1ccccc1CN1CCN(Cc2cccc(F)c2)CC1,nt,0.11µM*,nt,nt
CN(C)CCSCc1nnc2n1-c1ccc(Cl)cc1C(c1ccccc1Cl)=NC2,nt,147%,-32,-76*
CN1CCN(c2ccc([N+](=O)[O-])c3no[n+]([O-])c23)CC1,16µM*,?,-2,-1
CN(CCc1ccccn1)C[C@H]1CN2CC[C@H]1C[C@@H]2CNC(=O)c1ccc2c(c1)OCO2,nt,159%,nt,nt
O=c1c2ccccc2nc(/C=C/c2ccccc2O)n1-c1ccccc1O,8%,?,nt,nt
C[N+]12CCC(CC1)C(=C(c1ccccc1)c1ccccc1)C2,1%,35µM*,25,1
CCOC(=O)[C@]12Cc3cc(C)ccc3[C@H]1N(C1CCCCC1)C(=O)c1ccccc12,nt,50µM*,nt,nt
COc1ccccc1NC(=O)Nc1ccc2n(c1=O)C[C@H]1C[C@@H]2CN(C2CCOCC2)C1,nt,13µM*,nt,nt
CC(=O)NCCNC(=O)[C@H]1CN2CCC1C[C@@H]2Cn1cc(CSc2ccccc2)nn1 (stereo not given in full),nt,9%,nt,nt
CCN(CC)C(=O)c1ccc(NC(=O)c2cc(-c3ccco3)nc3ccccc23)cc1,nt,32µM*,nt,nt
CN1C[C@@H]2OCC(=O)N[C@@H]2C1,nt,86%[365 µM],nt,nt
CCOC(=O)[C@]12Cc3ccc(C)cc3[C@H]1N(C1CCCCC1)C(=O)c1cc(OC)ccc12,nt,56µM*,nt,nt
COC(=O)C1=C(c2cccc(OC)c2OC)C[C@@H]2CC[C@H]1N2C(=O)NCc1ccc(F)cc1,nt,8%,-1,-126*
CCN1/C(=C/C=C/C2=[N+](CC)c3ccccc3C2(C)C)C(C)(C)c2ccccc21,nt,?,-131*,-77*
COCOC1CCC2C3CCC4=CC(=O)CCC4=C3C=CC12C (stereo not given),nt,25µM*,-2,8
COc1cc(CC(=O)N2C[C@H]3C[C@@H](C2)c2cccc(=O)n2C3)cc(OC)c1OC,-8%,1%,-199*,1
SMILES,A-T KAP1 phos,ALOX12 inh,KCNH2 WT inh,KCNH2 3.1 inh
ClC1=C(Cl)C2(Cl)C3C(Cl)C=CC3C1(Cl)C2(Cl)Cl (stereo not given),40µM*,0%,-10,-11
COC1C(=O)N(c2cccc(F)c2)C12CCNCC2 (stereo not given),nt,8%,nt,nt
CN1C(=O)/C(=C/c2ccc(Cl)s2)C(=O)NC1=S,12%,4.5µM*,-8,-3
O=C(N/N=C/c1c(O)n(CCC2=CCCCC2)c(=S)[nH]c1=O)c1ccccc1,5%,28µM*,-10,8
C=CCN1C(=O)/C(=C/c2ccc(Br)s2)C(=O)NC1=S,-9%,5.6µM*,-4,-5
Oc1cccc2cccnc12,-3%,9.3µM*!,nt,nt
c1ccc(CCn2nnnc2CN2CCC(n3nnc4ccccc43)CC2)cc1,4%,0%,7,-17
CCN1C(=O)/C(=C\c2ccc([N+](=O)[O-])s2)C(=O)NC1=S,7%,nt,nt,nt
CCCCc1cn(C[C@H]2CC3CCN2C[C@@H]3C(=O)NCc2ccc3c(c2)OCO3)nn1 (stereo not given in full),nt,11%[176 µM],nt,nt
COc1cncc(-c2cc3c(cc2OC)C2(CCN(C(C)=O)CC2)C(=O)N3)c1,nt,-14%[176 µM],nt,nt
Cc1ccsc1/C=C1\C(=O)NC(=S)N(C)C1=O,4%,?,2,-7
COC(=O)C1=C(c2ccc(F)cc2OCc2ccccc2)C[C@@H]2CC[C@H]1N2C(=O)NCc1ccc(F)cc1,12%,-2%,-12,-36
COc1cc2c(cc1OCc1ccccc1)NC(=O)C21CCN(Cc2nccn2C)CC1,nt,53%[176 µM],nt,nt
COc1ccc(CC(=O)N2CCC3(CC2)c2nccn2-c2ccccc2CN3C)cc1,nt,16%,nt,nt
Cc1ccc(N2C(=O)NC(=O)/C(=C/c3ccc(OC(=O)c4cccs4)cc3)C2=O)cc1,-1%,45µM*,-7,3
O=C1Nc2ccccc2CC12CCCN(Cc1cccnc1)C2 (stereo not given),nt,6%[6.33 µM],nt,nt
O=C(Cc1c(F)cccc1Cl)N1[C@H]2CC[C@@H]1c1cnc(-c3ccccc3)nc1C2,nt,33%,nt,nt
COc1ccc(NP(=O)(Oc2ccc(Cl)cc2)Oc2ccc(Cl)cc2)cc1OC,-5%,-19%,-30,-113*
CCOc1cc2c(cc1OCC)-n1cccc1C(c1ccc(OC(F)F)cc1)NC2 (stereo not given),-3%,6%,-13,-82*
COc1cc2c(cc1OC1CCCC1)NC(=O)C21CCN(c2ccc(C#N)cn2)CC1,nt,-5%[176 µM],nt,nt
COc1cc2c(ccc3c4cc(OC)c(OC)cc4c[n+](C)c23)cc1O,nt,-5%,0,-1
CCOC(=O)[C@]12Cc3cc(Cl)ccc3[C@H]1N(C1CCCCC1)C(=O)c1cc(OC)ccc12,nt,45µM*,nt,nt
CCOc1cncc(/C=C/CCNC)c1,nt,18µM*,nt,nt
O=C1NC(=O)C(=Cc2ccc(Sc3ccccc3)o2)C(=O)N1,-27%,?,-11,-19
COC(=O)C1=C(c2ccc(F)cc2OCc2ccccc2)C[C@@H]2CC[C@H]1N2C(=O)NCc1ccc([N+](=O)[O-])cc1,5%,?,-20,-88*
Fc1ccc2c(c1)nnn2C1CCN(Cc2nnnn2CCc2ccccc2)CC1,8%,?,1,-1
COc1ccccc1NC(=O)N1C[C@@H]2C[C@H](C1)c1c(C3CCCCC3)ccc(=O)n1C2,nt,10%[176 µM],nt,nt
CCOC(=O)C(=O)NC1CCSC1=O (stereo not given),-2%,?,5,10
COc1ccc(N2C(=O)/C(=C/c3ccc(C)o3)C(=O)NC2=S)cc1,9%,13µM*,5,-13
Oc1ccc2c3c1O[C@H]1c4[nH]c5ccccc5c4C[C@@]4(O)[C@@H](C2)N(CC2CC2)CC[C@]314,2%,-29%,34,-70*
